Test results published in PubChem BioAssay (NCATS).
Inconclusive results are not listed. The source made the active and inactive calls. Calls follow the shape of the dose curve; as a rule, active = well fitted curve in the direction sought with a large enough effect; inconclusive = small, poorly fitted or top-dose-only effect, or another doubt; inactive = no such curve, though single readings can be large; an effect the other way counts as inactive or inconclusive.

Key:
[1] = Quantitative High-Throughput drug screen in 47 multiple myeloma cell lines against the NCATS MIPE library collection: AMO1_DSMZ cell viability assay (AID 1918927; also: nearly all actives have a fitted effect of over 30% in size)
How it was run: (§1)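 Primary qHTS used for cherry-picking: cells at 500/well, library compounds for 48 h (37C, 5% CO2), luminescent ATP assay.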

[2] = Quantitative High-Throughput drug screen in 47 multiple myeloma cell lines against the NCATS MIPE library collection: ARD_JJKsccE7 cell viability assay (AID 1918929)
How it was run: as §1

[3] = Quantitative High-Throughput drug screen in 47 multiple myeloma cell lines against the NCATS MIPE library collection: Karpas620_DSMZ cell viability assay (AID 1918959); also: nearly all actives have a fitted effect of over 30% in size
How it was run: (§2)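 Myeloma cell lines, 500 cells per well, exposed to MIPE 4.0 library compounds for 48 h at 37C, 5% CO2. Viability from ATP by CellTiter-Glo luminescence; normalised to DMSO (100%) and media-only (0%) wells.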

[4] = Quantitative High-Throughput drug screen in 47 multiple myeloma cell lines against the NCATS MIPE library collection: KHM11_PLB cell viability assay (AID 1918962); also: nearly all actives have a fitted effect of over 35% in size
How it was run: as §2

[5] = Quantitative High-Throughput drug screen in 47 multiple myeloma cell lines against the NCATS MIPE library collection: INA6_PLB cell viability assay (AID 1918965; also: nearly all actives have a fitted effect of over 55% in size)
How it was run: as §2

[6] = Quantitative High-Throughput drug screen in 47 multiple myeloma cell lines against the NCATS MIPE library collection: ARP1_JJKsccF8 cell viability assay (AID 1918928; also: nearly all actives have a fitted effect of over 40% in size)
How it was run: (§3)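 ATP readout (CellTiter-Glo), 48 h drug incubation, 37 °C/5% CO2, 500 cells per well; normalisation to DMSO (100%) and media-only (0%) controls.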

[7] = Quantitative High-Throughput drug screen in 47 multiple myeloma cell lines against the NCATS MIPE library collection: JIM3_ECACC cell viability assay (AID 1918963; also: nearly all actives have a fitted effect of over 35% in size)
How it was run: as §2

[8] = Quantitative High-Throughput drug screen in 47 multiple myeloma cell lines against the NCATS MIPE library collection: KMM1_JCRB cell viability assay (AID 1918960); also: nearly all actives have a fitted effect of over 30% in size
How it was run: as §3

[9] = Quantitative High-Throughput drug screen in 47 multiple myeloma cell lines against the NCATS MIPE library collection: JIM1_ECACC cell viability assay (AID 1918964)
How it was run: as §1

Measured: Potency
Potency is read from the fitted curve at half-maximal effect.

Cc1ccc(NC(=O)c2cccc(C(C)(C)C#N)c2)cc1Nc1ccc2ncn(C)c(=O)c2c1
active: [1] 5.9 µM | [2] 0.332 µM | [3] 1.18 µM | [4] 0.166 µM | [5] 14.8 µM

N#CC[C@H](C1CCCC1)n1cc(-c2ncnc3[nH]ccc23)cn1
inactive: [6]
active: [1] 6.62 µM | [3] 5.26 µM | [5] 0.372 µM

COc1cc2nccc(Oc3ccc(NC(=O)NC4CC4)c(Cl)c3)c2cc1C(N)=O
active: [1] 2.09 µM | [6] 14.8 µM | [7] 13.2 µM | [5] 16.6 µM
inactive: [3]

Fc1ccc(Cl)cc1-c1nc(Nc2ccncc2)c2nccnc2n1
inactive: [2] | [3]
active: [1] 5.26 µM | [5] 16.6 µM

Cc1ccc(N(CC2=NCCN2)c2cccc(O)c2)cc1
active: [1] 23.5 µM | [6] 29.6 µM | [5] 13.2 µM
inactive: [4]

Cc1csc(NC(=O)c2sc3nc4c(c(C(F)(F)F)c3c2N)CCC4)n1
not listed: [5] | [6] | [9]
inactive: all other assays above

Cc1oncc1C(=O)Nc1ccc(C(F)(F)F)cc1
inactive: [1] | [2] | [3] | [9]

CC(C)(C)NCC(O)c1ccc(O)c(CO)c1 (centres undefined)
active: [2] 0.0526 µM | [8] 0.059 µM
not listed: [6] | [9]
inactive: all other assays above

CCCS(=O)(=O)Nc1ccc(F)c(C(=O)c2c[nH]c3ncc(Cl)cc23)c1F
active: [1] 20.9 µM | [2] 18.7 µM | [3] 20.9 µM | [7] 16.6 µM | [5] 2.96 µM

Cc1c(CN2CCN(C(=O)C(C)C)CC2)sc2c(N3CCOCC3)nc(-c3cnc(N)nc3)nc12
active: [1] 0.166 µM | [6] 0.0235 µM | [4] 0.132 µM | [7] 0.418 µM | [9] 0.0132 µM | [5] 0.235 µM

COc1ccc2c3n(c(=NC(=O)c4cccnc4)nc2c1OC)CCN3
active: [1] 18.7 µM | [6] 2.64 µM | [3] 7.43 µM | [7] 18.7 µM | [5] 23.5 µM

COc1ccc(-c2oc3cc(OC)ccc3c2C(=O)c2ccc(C#N)cc2)cc1
active: [1] 7.43 µM | [2] 10.5 µM | [3] 1.66 µM | [9] 6.62 µM
inactive: [5]

CS(=O)(=O)Oc1ccc2c(NC(N)=O)c(C(=O)c3ccc(Cl)cc3Cl)oc2c1
active: [1] 9.35 µM | [2] 8.33 µM | [3] 10.5 µM | [5] 5.26 µM

CC(C)(N)C(=O)N[C@H](COCc1ccccc1)C(=O)N1CCC2(CC1)CN(S(C)(=O)=O)c1ccccc12
active: [4] 18.7 µM | [5] 10.5 µM
not listed: [6] | [7]
inactive: all other assays above

COc1ccc(COc2cc3oc(=O)c4cc(C(C)O)ccc4c3cc2OC)cc1 (centres undefined)
active: [1] 5.9 µM | [2] 3.72 µM | [3] 4.69 µM | [8] 4.69 µM | [4] 7.43 µM | [5] 18.7 µM

CCC(=O)N[C@H]1CC[C@H](C(=O)N(C)c2ccc(-c3nc4ccccc4o3)cc2)C1
active: [1] 11.8 µM | [2] 11.8 µM | [7] 8.33 µM | [5] 14.8 µM

N[C@@H]1CONC1=O
not listed: [4] | [6]
inactive: all other assays above

Cn1cc(-c2ccc3nnc(C(F)(F)c4ccc5ncccc5c4)n3n2)cn1
active: [1] 13.2 µM | [4] 4.69 µM
inactive: [3] | [7]

CS(=O)(=O)c1ccc(C(=O)Nc2ccc(Cl)c(-c3ccccn3)c2)c(Cl)c1
inactive: [6] | [2] | [3] | [8] | [9]
active: [5] 4.18 µM

Cc1cccc(-c2[nH]c(C(C)(C)C)nc2-c2ccc3nccnc3c2)n1
active: [1] 5.26 µM | [3] 6.62 µM | [7] 2.64 µM | [9] 6.62 µM | [5] 7.43 µM

Nc1nc2c(ncn2COCCO)c(=O)[nH]1
inactive: [6] | [3] | [8] | [4] | [7]

CCn1c(-c2nonc2N)nc2cnc(Oc3cccc(NC(=O)c4ccc(OCCN5CCOCC5)cc4)c3)cc21
active: [6] 18.7 µM | [2] 5.9 µM | [8] 7.43 µM | [7] 20.9 µM | [9] 5.9 µM | [5] 2.64 µM

Nc1nc2[nH]cc(CCc3ccc(C(=O)N[C@@H](CCC(=O)O)C(=O)O)cc3)c2c(=O)[nH]1
active: [6] 0.418 µM | [2] 0.469 µM | [8] 0.59 µM | [7] 0.833 µM | [5] 0.743 µM
inactive: [3]

O=C(C=Cc1ccc(/C=C/C(=O)Nc2ccc(C3=NCCN3)cc2)cc1)Nc1ccc(C2=NCCN2)cc1
inactive: [6] | [2] | [3] | [7]
